GPR151 activ = human GPR151 activation | PathHunter beta-arrestin GPR151 cells, luminescence | activation, % at 11.2 µM | 650,000 compounds, 1% hits; in the data active means activation above about 4.9%
Target sequence (Q8TDV0 whole entry, looked up): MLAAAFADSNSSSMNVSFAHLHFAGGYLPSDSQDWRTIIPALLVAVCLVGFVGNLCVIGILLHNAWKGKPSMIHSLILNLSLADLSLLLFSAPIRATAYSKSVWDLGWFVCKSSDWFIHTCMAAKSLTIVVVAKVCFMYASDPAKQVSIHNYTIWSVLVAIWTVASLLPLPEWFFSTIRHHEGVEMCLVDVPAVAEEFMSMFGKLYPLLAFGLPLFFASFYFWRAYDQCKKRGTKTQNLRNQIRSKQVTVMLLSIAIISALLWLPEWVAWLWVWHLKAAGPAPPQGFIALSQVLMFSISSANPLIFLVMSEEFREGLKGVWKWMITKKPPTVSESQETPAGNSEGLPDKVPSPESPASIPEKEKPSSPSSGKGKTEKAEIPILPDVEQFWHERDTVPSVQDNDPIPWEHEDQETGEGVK
MITF inh = inhibitors of human MITF. AlphaScreen MITF homodimerization, bead proximity signal. inhibition, % at 2.6 µM. O75030. 650,000 compounds, 0.91% hits; in the data active means inhibition above about 50%
FBW7 act = activators of human E3 ligase FBW7; Q969H0; AlphaScreen FBW7–phospho-cyclin E peptide binding, activator screen; normalized activity (activation), % at 26.1 µM; 650,000 compounds, 0.13% hits; AID 1259310; in the data active means normalized activity above about 1.9%;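 further: purified mutant Fbw7 with reduced substrate affinity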
TEAD-YAP block = TEAD-YAP interaction inhibition | 640,000 compounds, 1.4% hits | inhibition, % at 9.12 µM | HEK-TIYL cells, TEAD-Gal4/YAP UAS-luciferase luminescence; in the data active means inhibition above about 32%
GPR151 confirm = human GPR151 activation, confirmation screen | shares compounds with GPR151 activ | GPR151 PathHunter beta-arrestin cells, luminescence, 90 min; % of EA-reagent control over plate median | activation, % at 11.2 µM | 6,700 tested, under 10 active | AID 1508609;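 active means mean percent activation across replicates above the confirmation screen cutoff of 4.91%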
GPR119 ag = counter-screen for GPR151 activators: effect on human GPR119; shares compounds with GPR151 activ; GPR119 PathHunter beta-arrestin cells, luminescence, 90 min; 0 = compound-well median, 100 = enzyme-acceptor control; activation, % at 11.2 µM; 6,700 compounds, 0.3% hits; AID 1508611;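 active means mean percent activation in the counterscreen above 29.09%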;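 further: counterscreen on off-target GPR119 to flag nonselective hits from the GPR151 activator screen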
Hits are given with their value; 0 = inactive; - = no result shown; ! = not confirmed by another sample. Only some compounds are listed: those with a hit (about 3.4% of all), similar ones and a draw of the others.

SMILES | GPR151 activ | MITF inh | FBW7 act | TEAD-YAP block | GPR151 confirm | GPR119 ag
O=C1c2ccccc2C(=O)N1CCCc1nc(-c2ccc(Br)cc2)no1 | 0 | 0 | 0 | 0 | - | -
O=C(CSc1nc2ccccc2[nH]1)Nc1cc(Cl)ccc1Cl | 11 | 0 | 0 | 0 | 0 | 0
Nc1ccc(C(=O)N/N=C2\CCCc3ccccc32)cc1 | 0 | 0 | 0 | 0 | - | -
O=C(NCc1ccccc1)c1nn(C23CC4CC(CC(C4)C2)C3)cc1[N+](=O)[O-] | 5.6 | 0 | 0 | 0 | 0 | 0
CCOc1ccc(OCCCC(=O)Nc2ccc(F)c(F)c2F)cc1 | 0 | 0 | 0 | 0 | - | -
O=C(Nc1ccc(Cl)cc1)/C(=C/c1cccc([N+](=O)[O-])c1)NC(=O)C1CCCCC1 | 6.2 | 0 | 0 | 0 | 0 | 0
COc1ccc(/C=C/C(=O)Nc2ccccc2OC)cc1Br | 0 | 0 | 0 | 0 | - | -
COc1ccc2c(c1)C(=O)c1cc(OC)ccc1-2 | 0 | 0 | 0 | 0 | - | -
O=C(Cc1cn(-c2ccc(Nc3ccccc3)nn2)c2ccccc12)NCc1nc2ccccc2[nH]1 | 5.3 | 0 | 0 | 0 | 0 | 0
O=C(COc1ccccc1Br)NCc1ccccc1 | 0 | 0 | 0 | 0 | - | -
CCOC(=O)C1(CCCc2ccccc2)CCN(C(=O)CCN2CCCCO2)CC1 | 0 | 0 | 0 | 0 | - | -
CC1(C)CC(NC(=O)COc2ccccc2)CC(C)(CNC(=O)COc2ccccc2)C1 (centres undefined) | 5.4 | 0 | 0 | 0 | 0 | 0
CS(=O)(=O)N1CCC(C(=O)N2CCC(O)(c3ccccn3)CC2)CC1 | 11 | 0 | 0 | 0 | 0 | 0
COC(=O)c1ccccc1NC(=O)CN(c1ccc(F)c(Cl)c1)S(C)(=O)=O | 13 | 0 | 0 | 0 | 0 | 31
COc1ccc(NS(=O)(=O)c2ccc(N/C=C\C(=O)c3ccccc3)cc2)nn1 | 7.2 | 0 | 0 | 0 | 0 | 0
OC1CCN(Cc2ccc3c(c2)OCO3)CC1 | 0 | 0 | 0 | 0 | - | -
c1cc(-c2ccc3cnc(Nc4ccc(-n5cnc(N6CCOCC6)n5)cc4)nc3c2)ccn1 | 0 | 0 | 0 | 0 | - | -
CCN1C(=O)CC(Sc2ccccc2N)C1=O (centres undefined) | 0 | 0 | 0 | 0 | - | -
CC(Cc1ccco1)NS(=O)(=O)c1ccc(Br)s1 (centres undefined) | 0 | 0 | 0 | 0 | - | -
Cc1[nH]n(-c2ccccc2)c(=S)c1/C=N/c1ccccn1 | 5.9 | 0 | 0 | 0 | 0 | 0
CCc1cc(-c2n[nH]c(C)c2-c2nc(C)cs2)c(O)cc1OC | 8.0 | 0 | 0 | 0 | 0 | 0
CCOC(=O)CN(c1cccc(C)c1)C1SC(=O)N(Cc2cccc(C(=O)O)c2)C1=O (centres undefined) | 0 | 0 | 0 | 0 | - | -
CCOC(=O)c1c(NC(=O)COc2ccc(I)cc2)sc(C(C)=O)c1C | 0 | 0 | 0 | 0 | - | -
CN1CCN(CCCNC(=O)CCCNC(=O)Cn2cnc3sc4c(c3c2=O)CCCC4)CC1 | 6.0 | 0 | 0 | 0 | 0 | 0
Cc1cc(OCC(=O)NN2CCOCC2)ccc1[N+](=O)[O-] | 5.0 | 0 | 0 | 0 | 0 | 0
SMILES | GPR151 activ | MITF inh | FBW7 act | TEAD-YAP block | GPR151 confirm | GPR119 ag
CCCC1=C(C(=O)OCC)C(c2ccccc2[N+](=O)[O-])n2ncnc2N1 (centres undefined) | 0 | 0 | 0 | 0 | - | -
COc1ccc(CNc2ncnc3c2cnn3-c2cccc(C)c2)cc1 | 5.2 | 0 | 0 | 0 | 0 | 0
Cc1ccn2cc(-c3cccc(Cl)c3)nc2c1 | 0 | 0 | 0 | 0 | - | -
CCCCNc1nc2cc(OC)c(OC)cc2c2nc(-c3cccnc3)nn12 | 0 | 0 | 0 | 0 | - | -
COC(=O)CSc1nnc(-c2ccncc2)n1Cc1ccco1 | 0 | 0 | 0 | 0 | - | -
COc1ccccc1Cn1nccc1N | 0 | 0 | 0 | 0 | - | -
O=C(CNC(=O)C1CCCCC1)NNC(=O)c1ccccc1Br | 5.8 | 0 | 0 | 0 | 0 | 0
c1ccc(Nc2cc(Nc3nccc4ccccc34)ncn2)cc1 | 0 | 0 | 0 | 0 | - | -
Cc1ccc(N2CCOCC2)cc1 | 0 | 0 | 0 | 0 | - | -
O=C(NC1CC(=O)N(c2ccc(Cl)cc2)C1)N1CCC(O)CC1 (centres undefined) | 0 | 0 | 0 | 0 | - | -
COc1ccc(-c2cncc(-c3cc(Nc4ncccn4)nc(C)n3)c2)cc1 | 6.9 | 0 | 0 | 0 | 0 | 0
O=C(O)c1ccc(N2C(=O)c3cccnc3C2=O)cc1 | 0 | 0 | 0 | 0 | - | -
Cc1ccn2cc(-c3ccc(NC(=O)c4ccc(Br)cc4)cc3)nc2n1 | 5.8 | 0 | 0 | 0 | 0 | 0
CCN1CCN(c2ncnc3sc(C(=O)Nc4cnc5ccccc5c4)c(C)c23)CC1 | 5.3 | 0 | 0 | 0 | 0 | 0
O=C(Nc1ccc(Br)cn1)c1ccc(N2CCCCC2)c([N+](=O)[O-])c1 | 6.5 | 0 | 0 | 0 | 0 | 0
O=C1c2cccc3c([N+](=O)[O-])ccc(c23)C(=O)N1/N=C/c1cccc([N+](=O)[O-])c1 | 0 | 0 | 0 | 0 | - | -
C[C@@H](O)[C@@H]1NC(=O)[C@H]2CN(C(=O)c3ccc4ccccc4c3)CCN2C1=O | 0 | 0 | 0 | 0 | - | -
CCOc1ccc(N2CC(C(=O)N3CCC4(CC3)NC(=O)c3ccccc3N4)CC2=O)cc1 (centres undefined) | 5.1 | 0 | 0 | 0 | 0 | 0
CCOC(=O)N1CCN(C(=O)CN(c2ccccc2Br)S(C)(=O)=O)CC1 | 7.6 | 0 | 0 | 0 | 0 | 0
Cc1ccc2nc(-c3ccccn3)cc(C(=O)Nc3ccc([N+](=O)[O-])cn3)c2c1 | 15 | 0 | 0 | 0 | 0 | 0
COC(=O)c1c(NC(=S)N2CCN(S(C)(=O)=O)CC2)sc2c1CCCCCC2 | 6.7 | 0 | 0 | 0 | 0 | 0
O=C(/C=C/c1ccco1)N(Cc1ccsc1)C1CC1 | 0 | 0 | 0 | 0 | - | -
CCn1nc(C)c(CNCc2cn[nH]c2-c2ccc(OC)c(F)c2)c1C | 5.4 | 0 | 0 | 0 | 0 | 0
CCOc1cc(/C=N/N=C2/NC(=O)CS2)ccc1OC(=O)c1ccc(OC)cc1 | 0 | 0 | 0 | 0 | - | -
Cc1ccc(C(=O)/C=C\N2CCCCC2)cc1 | 5.2 | 0 | 0 | 0 | 0 | 0
CC(C)(C)n1nc(-c2ccccc2)c2c(N)ncnc21 | 5.2 | - | - | - | 0 | 0
Cc1ccc(S(=O)(=O)Nc2ccccc2C(=O)NCc2ccco2)cc1[N+](=O)[O-] | 11.4 | 0 | 0 | 0 | 0 | 0
Cc1ccc(CCNS(=O)(=O)c2ccc3c(c2)OCCN3C)cc1 | 5.4 | 0 | 0 | 0 | 0 | 0
Cc1ccc2nc(-c3ccccc3)c(-c3ccccc3)nc2c1 | 0 | 0 | 0 | 0 | - | -
O=C(NCc1cccnc1)c1ccnc(Nc2cnccn2)c1 | 6.6 | 0 | 0 | 0 | 0 | 0

Assay outcomes as filed in PubChem.
